We go through seven compounds from PubChem BioAssay.

Molecules are shown by their SMILES. Where “and” joins values, the source holds several entries; their conditions need not be identical. Equal entries are not always repeated. Calls of active or inactive are those of the source. Unless noted, how the calls were made is not given here.

Assay [1] can be described thus: resazurin metabolic signal in HepG2 cells – cell-based, resazurin fluorescence, 24 h, PK04 Diversity Set, profiling panel (AID 1172). To be noted: HepG2 viability, higher = more signal. A general note: Resazurin is reduced to fluorescent resorufin, in cell work by metabolically active cells.
Assay [2] can be described thus: budding yeast growth changes without added modifier – OD600, strain BY4716, 24 h, basal condition, primary screen (AID 1173). The note with it: S. cerevisiae BY4716 growth, OD600, 24 h; higher = more signal, called active from +8 up or from −8 down.
Assay [3] is described as follows: viability profiling in MM1S myeloma cells – cell-based, resazurin fluorescence, basal, 24 h, PK04 Diversity Set, profiling panel (AID 1174).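 Further: MM1S multiple myeloma cell line.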 To be noted: higher = more signal, called active from +8 up or from −8 down.
The target of assay [4] is Dihydroorotate dehydrogenase (quinone), mitochondrial (Plasmodium falciparum (isolate 3D7)) (UniProt Q08210). Put plainly: inhibition of P. falciparum DHODH – biochemical, C-terminal His tag, absorbance 600 nm, primary screen (AID 1175).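 Further: recombinant parasite enzyme with a five histidine tag at its C terminus.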 To be noted: PfDHODH enzyme, DCIP absorbance 600 nm; higher = more signal, called active from +8 up or from −8 down.
A short description of assay [5]: inhibition of PAO1 biofilm formation – strain PAO1, LB-PBS medium, absorbance 600 nm, primary screen (AID 1176). The note with it: P. aeruginosa PAO1 growth/biofilm, A600, 12 h; higher = more signal.
Assay [6] can be described thus: growth modulation of vineyard yeast isolate – strain RM11-1a, OD600, basal, 24 h, primary screen (AID 1177).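 Further: cultures grown under basal conditions with no added stressor.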 The note with it: S. cerevisiae RM11-1a growth, OD600, 24 h; higher = more signal, called active from +8 up or from −8 down.
Assay [7] can be described thus: growth of efflux-deficient E. coli DRC39 – strain DRC39, OD650, 24 h, E. coli filamentation inducers, primary screen (AID 1178).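 Further: growth measured as culture turbidity by optical density at 650 nm.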 To be noted: E. coli DRC39 acrAB, higher = more signal, called active from +8 up or from −8 down.
Assay [8] in a line: growth of efflux-deficient E. coli DRC39 – strain DRC39, OD650, 48 h, E. coli filamentation inducers, primary screen (AID 1179).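 Further: screen aims at cell division blockers that make cells filament.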 The note with it: E. coli DRC39 delta-acrAB growth, higher = more signal, called active from +8 up or from −8 down.
A short description of assay [9]: viability profiling in RPMI8226 myeloma cells – cell-based, resazurin fluorescence, basal, 24 h, PK04 Diversity Set, profiling panel (AID 1180).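 Further: RPMI8826 multiple myeloma cell line at 5000 cells per well.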 To be noted: higher = more signal.
In assay [10] the target is E3 ubiquitin-protein ligase XIAP (Homo sapiens) (UniProt P98170). Put plainly: small molecules binding XIAP protein – biophysical, small-molecule microarray, fluorescence 635 nm, primary screen (AID 1181).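 Further: score merges 667 nm emission and signal to noise over triplicate slides.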 To be noted: higher = more signal.
Assay [11] relates to XIP peptide (Xip251-270) binding. Put plainly: XIP fragment 251-270 binding compounds – biochemical, small-molecule microarray, fluorescence 635/667 nm, 0.1 µg/mL protein, primary screen (AID 1182). The note with it: fluorescent protein binding, 635 nm, higher = more signal, called active from +8 up or from −8 down.
In assay [12] the test system is XIP peptide (Xip251-270). The assay can be described thus: compounds binding XIP fragment 251-270 – biochemical, small-molecule microarray, fluorescence 635/667 nm, 0.5 µg/mL protein, primary screen (AID 1183). To be noted: fluorescence 635 nm, higher = more signal.
Assay [13] can be described thus: blood-stage malaria parasite viability loss – strain 3D7, DAPI fluorescence, 100 nL, primary screen (AID 1184).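 Further: parasites grown inside human red blood cells in medium with human serum.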 To be noted: P. falciparum 3D7 growth, 3 d, higher = more signal.
Assay [14] concerns the target Homeobox protein Hox-A13 (Mus musculus) (UniProt Q62424). Put plainly: disruptors of Hoxa13 oligonucleotide interaction – biochemical, fluorescence polarization, labeled oligonucleotide, primary screen (AID 1185). To be noted: Hoxa13:DNA binding, 15 min, higher = more signal, called active from +8 up or from −8 down.

Sequence of Homeobox protein Hox-A13 (Mus musculus) (Q62424 whole entry, looked up): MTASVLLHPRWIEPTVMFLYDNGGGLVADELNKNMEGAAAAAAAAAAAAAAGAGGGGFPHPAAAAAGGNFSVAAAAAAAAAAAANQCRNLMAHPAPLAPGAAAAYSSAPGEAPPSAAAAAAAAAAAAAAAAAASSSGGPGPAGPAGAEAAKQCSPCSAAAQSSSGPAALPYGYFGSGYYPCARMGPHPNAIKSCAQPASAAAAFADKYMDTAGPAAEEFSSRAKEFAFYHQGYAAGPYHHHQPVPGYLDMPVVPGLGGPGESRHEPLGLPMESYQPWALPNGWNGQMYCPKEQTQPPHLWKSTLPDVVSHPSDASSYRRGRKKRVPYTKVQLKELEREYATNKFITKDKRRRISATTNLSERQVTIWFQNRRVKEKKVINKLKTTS
Sequence of Dihydroorotate dehydrogenase (quinone), mitochondrial (Plasmodium falciparum (isolate 3D7)) (Q08210 whole entry, looked up): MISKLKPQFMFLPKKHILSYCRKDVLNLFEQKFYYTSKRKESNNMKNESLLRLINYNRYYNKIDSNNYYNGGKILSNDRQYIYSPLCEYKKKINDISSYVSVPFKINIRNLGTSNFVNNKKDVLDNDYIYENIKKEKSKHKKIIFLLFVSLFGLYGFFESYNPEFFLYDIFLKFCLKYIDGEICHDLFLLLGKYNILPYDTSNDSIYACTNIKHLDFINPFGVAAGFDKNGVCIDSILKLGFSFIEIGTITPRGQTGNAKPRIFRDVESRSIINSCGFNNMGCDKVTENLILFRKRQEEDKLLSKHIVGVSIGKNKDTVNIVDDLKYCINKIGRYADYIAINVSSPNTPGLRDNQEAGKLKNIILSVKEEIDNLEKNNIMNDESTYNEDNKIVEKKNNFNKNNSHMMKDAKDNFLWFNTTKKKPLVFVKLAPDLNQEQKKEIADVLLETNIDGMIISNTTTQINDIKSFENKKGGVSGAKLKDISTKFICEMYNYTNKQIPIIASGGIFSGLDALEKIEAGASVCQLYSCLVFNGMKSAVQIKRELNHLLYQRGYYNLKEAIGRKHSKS
Sequence of E3 ubiquitin-protein ligase XIAP (Homo sapiens) (P98170 whole entry, looked up, the tested form may be a part): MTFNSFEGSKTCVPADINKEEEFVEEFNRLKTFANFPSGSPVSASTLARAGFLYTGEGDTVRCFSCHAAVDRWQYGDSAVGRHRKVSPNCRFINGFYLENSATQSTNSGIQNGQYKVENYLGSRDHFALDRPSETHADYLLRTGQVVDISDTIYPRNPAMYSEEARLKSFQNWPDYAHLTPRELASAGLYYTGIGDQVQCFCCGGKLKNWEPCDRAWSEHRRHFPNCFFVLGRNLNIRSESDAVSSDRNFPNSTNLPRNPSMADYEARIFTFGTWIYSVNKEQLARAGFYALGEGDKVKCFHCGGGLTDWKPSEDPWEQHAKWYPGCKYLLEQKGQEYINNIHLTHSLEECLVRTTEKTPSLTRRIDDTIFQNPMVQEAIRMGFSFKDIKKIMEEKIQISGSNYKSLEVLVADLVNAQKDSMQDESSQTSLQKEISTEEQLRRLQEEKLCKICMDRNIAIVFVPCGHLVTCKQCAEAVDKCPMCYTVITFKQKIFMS

As for `CO[C@H]1COC(=O)CC=C[C@@H](C)COC(=O)[C@@H](OCc2ccccc2)C=C[C@@H]1C`, the z-score is 0.537 in assay [1]; -1.93 (inactive) in assay [2]; 0.155 (inactive) in [3]; -0.72 (inactive) in [5]; -0.78 (inactive) in assay [6]; 0.84 (inactive) in assay [7]. Moreover, the z-score was 0.929 (inactive) in assay [8], 0.142 in [9], 0.56 in assay [13] and -0.383 (inactive) in assay [14]. The composite z-score in assay [4] is -0.825 (inactive); in [10], -0.245; in [11], -0.147 (inactive); in [12], -0.106.

Turning to `CON(C)C(=O)c1nnc2c3ccccc3n(S(=O)(=O)c3ccc(C)cc3)c2n1`, the z-score in assay [1] was -0.311 and -0.466; in assay [2], -0.148 (inactive) and -0.378 (inactive); in assay [3] it was -0.125 (inactive) and -0.498 (inactive); in assay [5] it was -0.446 (inactive) and 0.757 (inactive); in assay [6], -0.469 (inactive) and -0.226 (inactive); in [7], -0.339 (inactive) and 0.046 (inactive). Moreover, the z-score in [8] was -0.512 (inactive) and -0.404 (inactive); in assay [9], -0.691 and -0.232; in [13], -0.248 and -0.675; in assay [14], -5.36 (inactive) and -5.11 (inactive). Also, the composite z-score in assay [4] was 0.354 (inactive) and -0.588 (inactive); in [10], -0.146 and 0.687; in [11], 0.41 (inactive) and 0.536 (inactive); in assay [12] it was 0.632 and 0.305.

For `COC(=O)CC=C[C@@H](C)[C@@H](CO)NS(=O)(=O)c1ccc(C)cc1`, the z-score in [1] was 0.553 and -0.369; in assay [2], 0.909 (inactive) and -1.39 (inactive); in assay [3], 0.0323 (inactive) and -0.548 (inactive); in assay [5], 0.013 (inactive) and 0.204 (inactive); in assay [6] it was -0.214 (inactive) and -0.162 (inactive); in assay [7] it was -0.0056 (inactive) and 0.413 (inactive). Further, the z-score in [8] was -0.214 (inactive) and 0.297 (inactive); in assay [9], 0.519 and -0.314; in [13] it was -0.106 and 0.0276; in [14], 0.0308 (inactive) and -1.12 (inactive). Also, the composite z-score in assay [4] was 0.581 (inactive) and -0.0189 (inactive); in assay [10] it was -0.275 and 0.0656; in assay [11], -0.468 (inactive) and 0.212 (inactive); in assay [12], 0.169 and 0.315.

Regarding `CC(C)=NOCc1ccc(-c2cn([C@@H]3COC[C@H]3O)nn2)cc1`, the z-score is -0.203 in assay [1]; 0.313 (inactive) in assay [2]; 0.0429 (inactive) in [3]; -0.0691 (inactive) in assay [5]; -0.0292 (inactive) in [6]; 0.114 (inactive) in [7]. Besides, the z-score is -0.0038 (inactive) in [8], 0.106 in assay [9], 1.76 in assay [13] and -0.221 (inactive) in assay [14]. For the same compound, the composite z-score was -0.478 (inactive) in [4], 0.0049 in assay [10], 0.364 (inactive) in assay [11] and -0.149 in assay [12].

`CC(C)=CCCC(C)=CCON=C1C[C@@H](O)[C@@H](O)[C@@H]2[C@@H]3C(=O)N([C@@H](C)c4ccccc4)C(=O)[C@@H]3CC[C@H]12`: the z-score is -1.03 in [1]; -3.41 (inactive) in [2]; -0.339 (inactive) in assay [3]; 0.365 (inactive) in assay [5]; -2.18 (inactive) in [6]; -1 (inactive) in assay [7]. For the same compound, the z-score is -0.666 (inactive) in assay [8], -0.637 in [9], -0.12 in assay [13] and -0.414 (inactive) in assay [14]. The composite z-score was -1.48 (inactive) in assay [4], 0.104 in assay [10], 1.32 (inactive) in assay [11] and 0.105 in assay [12].

On to `CO[C@@H]1COC(=O)CC=C[C@H](C)[C@@H](NS(=O)(=O)c2ccc(C)cc2)COC(=O)CC=C[C@@H]1C`, for which the z-score was 0.157 and 1.73 in assay [1]; -0.627 (inactive) and -0.634 (inactive) in assay [2]; 0.445 (inactive) and 0.542 (inactive) in assay [3]; -0.531 (inactive) and -0.479 (inactive) in assay [5]; 0.344 (inactive) and 0.104 (inactive) in assay [6]; 0.643 (inactive) and 0.426 (inactive) in assay [7]. Further, the z-score was 0.292 (inactive) and 0.187 (inactive) in assay [8]; -0.325 and 0.774 in [9]; 0.707 and -0.283 in assay [13]; -1.05 (inactive) and -2.69 (inactive) in [14]. The composite z-score in assay [4] is -0.198 (inactive) and -0.555 (inactive); in [10] it was -0.209 and -0.304; in assay [11], 1.11 (inactive) and 0.147 (inactive); in assay [12] it was 0.77 and 0.481.

On to `CCN1C(=O)[C@H]2[C@H]3[C@H](O)[C@H](O)CC(=NOC)[C@@H]3CC[C@H]2C1=O`, for which the z-score in assay [1] was 0.146; in assay [2] it was -1.88 (inactive); in assay [3], 0.0831 (inactive); in assay [5] it was 0.924 (inactive); in assay [6] it was -0.458 (inactive); in [7], 0.759 (inactive). Besides, the z-score is 0.953 (inactive) in assay [8], 0.0325 in assay [9], 0.638 in [13] and 1.98 (inactive) in assay [14]. Also, the composite z-score in assay [4] is -0.581 (inactive); in assay [10], 0.487; in [11] it was -0.397 (inactive); in assay [12] it was 0.774.
